# Measurements as given in PubChem BioAssay (Tox21).
# Several values for one entry are separate records, joined by “and”; a condition that tells them apart may be missing. Equal values may be shown once. A structure can be active in one record and inactive in another. Activity calls are given as the source filed them. Entries that show only a call come without a potency. Unless noted, calls follow the shape of the full dose curve.
# Target: Estrogen receptor (Homo sapiens) (UniProt P03372)
# Assay: qHTS assay to identify small molecule antagonists of the estrogen receptor alpha (ER-alpha) signaling pathway (AID 743069; active = well fitted curve in the direction sought with a large enough effect in the signal ratio in the repeat runs, not every such curve was filed as active; inconclusive = weak or mixed curves, or effect the other way; inactive = no such curve, though single readings can be large or run the other way; the % refers to the signal ratio)
# Settings: HEK293 ER-alpha-UAS-bla, beta-lactamase ratio, antagonist mode; series mostly up to 69.4 µM
# Summary of the method: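 HEK293 ER-alpha-UAS-bla GripTite cells, held overnight in 2% charcoal-stripped FBS, 5,000 cells/well, preincubated 4 h, then compound plus 17beta-estradiol for 18 h at 37C. Beta-lactamase read by LiveBLAzer B/G FRET substrate, 2 h at room temperature.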
# Potency is read from the fitted curve at half-maximal effect.
# Estrogen receptor (Homo sapiens), sequence (P03372 whole entry, looked up): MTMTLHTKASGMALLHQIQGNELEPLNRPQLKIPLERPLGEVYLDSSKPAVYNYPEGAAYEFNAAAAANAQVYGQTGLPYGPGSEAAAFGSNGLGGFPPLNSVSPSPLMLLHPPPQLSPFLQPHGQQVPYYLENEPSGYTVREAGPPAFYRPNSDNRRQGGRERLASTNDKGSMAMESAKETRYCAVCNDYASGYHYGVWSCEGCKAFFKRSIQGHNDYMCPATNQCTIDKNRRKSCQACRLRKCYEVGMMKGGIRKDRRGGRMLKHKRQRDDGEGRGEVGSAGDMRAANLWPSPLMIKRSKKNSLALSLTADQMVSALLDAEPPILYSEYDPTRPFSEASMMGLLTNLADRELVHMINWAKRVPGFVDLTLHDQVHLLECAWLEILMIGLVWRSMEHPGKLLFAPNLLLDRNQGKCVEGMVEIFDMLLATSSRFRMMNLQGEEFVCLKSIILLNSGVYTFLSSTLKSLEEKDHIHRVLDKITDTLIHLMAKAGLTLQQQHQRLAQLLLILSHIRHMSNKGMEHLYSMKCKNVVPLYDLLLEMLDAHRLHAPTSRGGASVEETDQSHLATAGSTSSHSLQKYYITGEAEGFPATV
row,Compound,Potency
1,O=[N+]([O-])c1cc(Cl)c(Cl)cc1Cl,inactive
2,CC(C)(C)NCC(O)c1ccccc1Cl (centres undefined),inactive
3,O=C([O-])c1ccccn1.O=C([O-])c1ccccn1.O=C([O-])c1ccccn1.[Cr+3],inactive
4,CCSCc1ccccc1OC(=O)NC,inactive
5,C=CCOC(=O)C(C)(C)OC(=O)c1cc(-n2c(=O)cc(C(F)(F)F)n(C)c2=O)ccc1Cl,inactive
6,CC(O)CN1CCN(CC(=O)[O-])CCN(CC(=O)[O-])CCN(CC(=O)[O-])CC1.[Gd+3] (centres undefined),inactive
7,CCCN(CCC)c1c([N+](=O)[O-])cc(C(C)C)cc1[N+](=O)[O-],inactive
8,Nc1c(Br)cc(Br)c2c1C(=O)c1ccccc1C2=O,inactive
9,O=P(OCC(Br)CBr)(OCC(Br)CBr)OCC(Br)CBr (centres undefined),62.5 µM [inconclusive] (active) and 46.5 µM [inconclusive] (active)
10,C=C(Cl)Cl,inactive
11,SCc1ccccc1,inactive
12,CCCC[N+]1(C)[C@@H]2CC(OC(=O)[C@H](CO)c3ccccc3)C[C@H]1[C@@H]1O[C@@H]12 (some centres undefined),inactive
13,CN1CC[C@]23c4c5ccc(O)c4O[C@H]2[C@@H](O)CC[C@H]3[C@H]1C5,inactive
14,N#CC(C#N)=C(C#N)C#N,inactive
15,CCCC(C)(COC(N)=O)COC(=O)NC(C)C (centres undefined),inactive
16,C=CCOCC1CO1 (centres undefined),inactive
17,COCc1cnc(C2=NC(C)(C(C)C)C(=O)N2)c(C(=O)O)c1 (centres undefined),inactive
18,CN[C@@H](C)[C@H](O)c1ccccc1,inactive
19,COc1cc(CC(C)N)c(OC)cc1Br (centres undefined),inactive

row,Compound,Potency
1,OCCSSCCO,inactive
2,CCCCCBr,inactive
3,Cc1ccc2c(C)cccc2c1,inactive
4,CCCCC(CC)CO[N+](=O)[O-] (centres undefined),inactive
5,COC(=O)C1(O)c2ccccc2-c2ccccc21,inactive
6,CCC[N+](CCC)(CCC)CCC,inactive
7,CN(C1CCCCC1)C1CCCCC1,inactive
8,CCNC(=O)NC(=O)/C(C#N)=N/OC,inactive
9,C=C(C)C(=O)OCCCCOC(=O)C(=C)C,inactive
10,CCCSP(=S)(OCC)Oc1ccc(SC)cc1 (centres undefined),inactive
11,CCCBr,inactive
12,CC(C)c1ccc(OP(=O)(Oc2ccc(C(C)C)cc2)Oc2ccc(C(C)C)cc2)cc1,inactive
13,CCCC1CCCCN1 (centres undefined),inactive
14,Clc1ccccc1,inactive
15,C[N+](C)(C)CC1CO1 (centres undefined),inactive
16,CCCC[N+](CCCC)(CCCC)CCCC,inactive
17,CCC1(CC)C(=O)NC(=O)NC1=O,inactive
18,CCOP(=S)(S)OCC,inactive

# Tested on: not listed separately
# Assay: qHTS assay to identify small molecule antagonists of the estrogen receptor alpha (ER-alpha) signaling pathway - cell viability counter screen (AID 743074);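 also: HEK293 cells carrying ER-alpha-UAS-bla reporter stimulated with 17beta-estradiol; nearly all actives have a fitted effect of over 45% in size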
# Settings: ERalpha-bla HEK293 viability, CellTiter-Glo luminescence, 18 h; series mostly up to 69.4 µM
row,Compound,Potency
1,O=[N+]([O-])c1cc(Cl)c(Cl)cc1Cl,inactive
2,CC(C)(C)NCC(O)c1ccccc1Cl (centres undefined),inactive
3,O=C([O-])c1ccccn1.O=C([O-])c1ccccn1.O=C([O-])c1ccccn1.[Cr+3],inactive
4,CCSCc1ccccc1OC(=O)NC,inactive
5,C=CCOC(=O)C(C)(C)OC(=O)c1cc(-n2c(=O)cc(C(F)(F)F)n(C)c2=O)ccc1Cl,inactive
6,CC(O)CN1CCN(CC(=O)[O-])CCN(CC(=O)[O-])CCN(CC(=O)[O-])CC1.[Gd+3] (centres undefined),inactive and 21.3 µM (active)
7,CCCN(CCC)c1c([N+](=O)[O-])cc(C(C)C)cc1[N+](=O)[O-],inactive
8,Nc1c(Br)cc(Br)c2c1C(=O)c1ccccc1C2=O,inactive
9,O=P(OCC(Br)CBr)(OCC(Br)CBr)OCC(Br)CBr (centres undefined),inactive
10,C=C(Cl)Cl,inactive
11,SCc1ccccc1,inactive
12,CCCC[N+]1(C)[C@@H]2CC(OC(=O)[C@H](CO)c3ccccc3)C[C@H]1[C@@H]1O[C@@H]12 (some centres undefined),inactive
13,CN1CC[C@]23c4c5ccc(O)c4O[C@H]2[C@@H](O)CC[C@H]3[C@H]1C5,inactive
14,N#CC(C#N)=C(C#N)C#N,inactive
15,CCCC(C)(COC(N)=O)COC(=O)NC(C)C (centres undefined),inactive
16,C=CCOCC1CO1 (centres undefined),inactive
17,COCc1cnc(C2=NC(C)(C(C)C)C(=O)N2)c(C(=O)O)c1 (centres undefined),inactive
18,CN[C@@H](C)[C@H](O)c1ccccc1,inactive
19,COc1cc(CC(C)N)c(OC)cc1Br (centres undefined),inactive

row,Compound,Potency
1,OCCSSCCO,inactive
2,CCCCCBr,inactive
3,Cc1ccc2c(C)cccc2c1,inactive
4,CCCCC(CC)CO[N+](=O)[O-] (centres undefined),inactive
5,COC(=O)C1(O)c2ccccc2-c2ccccc21,inactive
6,CCC[N+](CCC)(CCC)CCC,inactive
7,CN(C1CCCCC1)C1CCCCC1,inactive
8,CCNC(=O)NC(=O)/C(C#N)=N/OC,inactive
9,C=C(C)C(=O)OCCCCOC(=O)C(=C)C,inactive
10,CCCSP(=S)(OCC)Oc1ccc(SC)cc1 (centres undefined),inactive
11,CCCBr,inactive
12,CC(C)c1ccc(OP(=O)(Oc2ccc(C(C)C)cc2)Oc2ccc(C(C)C)cc2)cc1,inactive
13,CCCC1CCCCN1 (centres undefined),inactive
14,Clc1ccccc1,inactive
15,C[N+](C)(C)CC1CO1 (centres undefined),inactive
16,CCCC[N+](CCCC)(CCCC)CCCC,inactive
17,CCC1(CC)C(=O)NC(=O)NC1=O,inactive
18,CCOP(=S)(S)OCC,inactive
